# Most compounds without a hit are left out; they make up all but 7.1% or so of the library.
# MARV entry inh – qHTS for Inhibitors of binding or entry into cells for Marburg Virus; Marburg virus pseudotype entry/binding inhibition, cell-based; Potency, µM (doses to about 49.2 µM), without a hit: at the highest dose activity change, negative = inhibition, hits mostly inhibitors; hit rate 6.5% among 18,000; AID 720532, 2013
# Lassa entry – qHTS for Inhibitors of binding or entry into cells for Lassa Virus. Potency, µM (highest dose often 49.2 µM), inactives show at the highest dose activity change, negative = inhibition, actives largely listed as inhibitors. Lassa virus pseudotyped entry inhibition, cell-based qHTS. hit rate 4.1% among 18,000. AID 720533, 2013
# * hit, by the source's call; u = inconclusive; x = no result shown; ! = not active in a repeat; [ ] = another dose, or the depositor's remark. The call rests on the fitted dose curve; tested in HEK293 cells. On the % scale 0 is the no-effect control and ±100 the full control effect; potency means the concentration at half of the fitted maximal effect.
SMILES,MARV entry inh,Lassa entry
CC(C)OC(=O)Nc1cccc(Cl)c1,24%,-15%
CC12CCC3c4ccc(O)cc4CCC3C1CCC2O (stereo unspecified),4%,u
CC[C@@H](C)[C@H]1O[C@]2(CC[C@@H]1C)C[C@@H]1C[C@H](C/C=C(/C)[C@H](O[C@@H]3C[C@H](OC)[C@H](O[C@@H]4C[C@H](OC)[C@@H](O)[C@H](C)O4)[C@H](C)O3)[C@@H](C)/C=C\C=C3CO[C@@H]4[C@H](O)C(C)=C[C@@H](C(=O)O1)[C@]34O)O2 (tested in a mixture with another compound),-4%,u
CC12C=C(C=Cc3ccc(C(F)(F)F)cc3)C(C)(C1)C(c1ccc(C(F)(F)F)cc1)CC2=O (stereo unspecified),6%[8.59 µM],-1%[8.59 µM]
O=C1NC(=O)c2c1c1c3ccccc3[nH]c1c1[nH]c3ccccc3c21,u,-17%
C[C@H]1C[C@H](C)C(=O)[C@@H]([C@H](O)CC2CC(=O)NC(=O)C2)C1,u,3.2µM*
COc1cc([C@@H]2c3cc4c(cc3[C@@H](O[C@@H]3O[C@H]5CO[C@@H](C)O[C@@H]5[C@@H](O)[C@H]3O)[C@@H]3COC(=O)[C@@H]23)OCO4)cc(OC)c1O,u,2.8µM*
CCN(CCCc1ccccc1)CCCc1ccccc1,8.9µM*,u
COc1cc2ncnc(Nc3ccc(Cl)cc3F)c2cc1OC,-4%,0%
COc1c(C=O)c(O)cc2c1C(=O)c1ccccc1C2=O,8%,-5%
COC(=O)C1=C[C@H]([C@@H](C)[C@H](OC)c2ccccc2Br)[C@H]2c3ccccc3O[C@@H]12,u,1.7µM*
CNC(=O)[C@@H]1C[C@@H](NCc2cccc(Oc3ccccc3)c2)CN1C(C)C,10µM*,3%
COCC=CC1=CC2=CC(=O)C(C)(OC(=O)c3cnc4ccccc4n3)C(=O)C2=CN1C1CC1 (stereo unspecified),32%[8.59 µM],6%[8.59 µM]
C=CC[C@@](C(C)=O)(C(=O)OC)[C@@H](NC(=O)OC)c1ccccc1,-3%[8.59 µM],-15%[8.59 µM]
CC1(C)C(O)CC(O)[C@]2(C)C1CC(O)[C@]1(C)C2CC[C@@]2(C)C(c3ccoc3)OC(=O)C3O[C@]312 (stereo partly specified),u,2%
CC(=O)c1ccc(C(=O)NCC2Cc3cccc(-c4ncccn4)c3O2)cc1 (stereo unspecified),u,4%
CC(=O)OC[C@H]1O[C@@H](ON=C(C)CCC(=O)OC[C@H]2O[C@H](C#Cc3ccccc3)C=C[C@H]2Oc2ccc(C)cc2)[C@H](OC(C)=O)[C@@H](OC(C)=O)[C@H]1OC(C)=O,9%[8.59 µM],-1%[8.59 µM]
COC(=O)C1=C(C)N(Cc2ccccc2)C(=NCCCCO)NC1c1cccc(F)c1 (stereo unspecified),57%[8.59 µM],x
C=CC[C@@H]1C=C[C@H](ON=C2c3cc(OC)ccc3O[C@H](c3cccc(OC)c3)[C@@H]2O)[C@H](CO)O1,-5%[8.59 µM],-4%[8.59 µM]
O=c1c(O)c(-c2ccc(O)c(O)c2)oc2c(O)c(O)cc(O)c12,u,8%
COc1ccccc1C(=O)Nc1cccc(N2CCC(NCc3cnn(-c4ccccc4)n3)CC2)c1,11µM*,u
O=C(c1cccs1)N1C[C@@H](O)[C@@H](n2cc(-c3ccc(F)cc3)nn2)C[C@@H]1c1ccccc1,-21%,-26%
Cn1cnnc1Sc1c([N+](=O)[O-])ncn1C,-3%,-9%
CC1=CC[C@@H](COc2ccccc2)O[C@@]2(C1)C(=O)N(Cc1ccccc1C(F)(F)F)c1ccccc12,1%[8.59 µM],-17%[8.59 µM]
COc1cccc2c1[C@@H]1CN(CCCCn3c(=O)[nH]c4c(sc5ncc(-c6ccccc6)nc54)c3=O)C[C@@H]1CO2,10µM*,-4%
SMILES,MARV entry inh,Lassa entry
COC(=O)C1=C(C(=O)OC)[C@@H]2N(C)c3ccccc3[C@@]23C[C@@H](C(=O)OC)N(C(=O)NC(C)(C)C)C3=N1,14%[8.59 µM],x
Cc1c(C(=O)NCCc2cccnc2)cnn1-c1nccc(-c2ccccc2F)n1,37%,-5%
C[C@H]1C[C@@H](C)C(=O)[C@@H]([C@H](O)CC2CC(=O)NC(=O)C2)C1,1.1µM*,3.5µM*
O=C1NCN(c2ccccc2)C12CCN(CCCC(c1ccc(F)cc1)c1ccc(F)cc1)CC2,1.4µM*,u
O=C(Nc1ccc(Cl)cc1)Nc1ccc(Cl)c(C(F)(F)F)c1,11µM*,14µM*
CN(C)Cc1ccccc1-c1nc(NCc2ccccc2)c2ccccc2n1,10µM*,u
CCC1=CC2CN3CCc4c([nH]c5ccccc45)[C@@](C(=O)OC)(C2)[C@@H]13,7.9µM*,u
CC=COC(=O)N[C@@H](c1ccccc1)[C@]1(C(=O)OC)CCCC1=O,u,5%[8.59 µM]
COc1cc(OC)c([C@@H]2O[C@H](CO)[C@@H](O)[C@H](O)[C@@H]2O)c(OC)c1,102%[8.59 µM],14%[8.59 µM]
C[C@@]12CC3CC(N)(C1)C[C@@](C)(C3)C2,u,1%[17.8 µM]
COc1ccccc1C1CN(Cc2cccc(C)n2)Cc2ccccc2O1 (stereo unspecified),5.6µM*,7.1µM*
COc1ccc(COc2cc(-c3cccc(OC)c3)nc3ccc(NC(=O)c4ccc(Cl)cc4)cc23)cc1,-18%,-29%
C[C@@H](CN1c2ccccc2Sc2ccccc21)N(C)C,10µM*,-14%[17.8 µM]
CCCCCCCCCCCCCCCCOCCOCCOCCOCCOCCOCCOCCOCCOCCOCCOCCOCCOCCOCCOCCOCCOCCOCCOCCOCCO,u,16µM*
CCN1C(=NCCCCO)N[C@@H](CCc2ccccc2)[C@H](C(=O)OC)[C@H]1C,9%[8.59 µM],-8%[8.59 µM]
O=C(CCN1CCN(CCO)CC1)N1c2ccccc2Sc2ccc(C(F)(F)F)cc21,u,-15%
CO/C=C(/C(=O)OC)c1ccccc1Oc1cc(Oc2ccccc2C#N)ncn1,28µM*,22µM*
O=C1OC2(CCCCC2)CC2=C1[C@H]1O[C@](c3ccsc3)(Cc3ccccc31)O2,35%[8.59 µM],-11%[8.59 µM]
CCN1C(=NCc2ccc3c(c2)OCO3)NC(c2ccccc2)C(C(=O)OC)=C1C (stereo unspecified),-18%[8.59 µM],-4%[8.59 µM]
C=C1C(=O)[C@]23[C@H](O)[C@H]1CC[C@H]2[C@@]12COC3(O)[C@H](O)[C@@H]1C(C)(C)CC[C@@H]2O,18µM*,u
COc1cccc([C@H]2Oc3ccc(OC)cc3C(=NOC[C@@H](O)COCc3ccco3)[C@H]2O)c1,u,10%[8.59 µM]
C[C@@H]1[C@@H](c2ccccc2)Oc2c(Cl)cccc2S(=O)(=O)N1Cc1cccc(Cl)c1,16%,-10%
CC[C@@]1([C@@H]2O[C@@H]([C@H]3O[C@@](O)(CO)[C@H](C)C[C@@H]3C)C[C@@H]2C)CC[C@@H]([C@]2(C)CCC3(C[C@H](O)[C@@H](C)[C@@H]([C@@H](C)[C@@H](OC)[C@H](C)C(=O)O)O3)O2)O1 (stereo partly specified),0.32µM*,0.56µM*
COc1cc2c(cc1OC)[C@H](C)N(CC1C(=O)O[C@@H]3C[C@@]4(C)CCC[C@H](C)[C@@]45OC5[C@H]13)CC2 (stereo partly specified),13µM*,-32%
CCCCOc1ccc(C(=O)CCN2CCCCC2)cc1,u,-9%
SMILES,MARV entry inh,Lassa entry
C#CCCCON=C1C[C@@H](O)[C@H](O)[C@H]2[C@@H]3C(=O)N(C[C@@H]4CCCO4)C(=O)[C@@H]3CC[C@H]12,4%[8.59 µM],u
CN1C2CCC1CC(OC(=O)C1CCC(C(=O)OC3CC4CCC(C3)N4C)(c3ccccc3)c3ccccc31)C2 (stereo unspecified),6.3µM*,u
COc1cccc([C@H]2Oc3ccc(OC)cc3C(=NOC[C@@H](C)[C@H](OCc3ccccc3)C(C)C)[C@H]2O)c1,10%[8.59 µM],11%[8.59 µM]
O=S1(=O)CCSCCN1Cc1ccccc1Br,19%,23%
CCN(CC)CCOc1ccc(/C(=C(\Cl)c2ccccc2)c2ccccc2)cc1,x,14µM*!
COc1c(O)c2c(=O)cc(OC)c3c4c(OC)cc(=O)c5c(O)c(OC)c(C[C@@H](C)OC(=O)c6ccccc6)c(c(c1C[C@@H](C)OC(=O)Oc1ccc(O)cc1)c23)c54,u,32µM*
